According to PubChem BioAssay (NCI):
The panel holds about 83,000 compounds, 20% with a hit somewhere; the sample as a whole holds those more often.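 Treatment: one concentration, 48 hours, 96-well format. Scoring: percent growth, with anything below 10 considered active.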 Unmarked numbers belong to inactive results. Calls of active or inactive are those of the source.

Assays:
Assay in all cases: NCI-60 one-dose screen, 48 h (100 = growth as untreated, 0 = no growth, -100 = all killed)
Conditions in all cases: 10 µM unless noted
HCT-15 colon = tested on: HCT-15 colon
HT29 colon = tested on: HT29 colon
SNB-75 CNS = tested on: SNB-75 CNS
SNB-19 CNS = tested on: SNB-19 CNS
U251 CNS = tested on: U251 CNS
PC-3 prostate = tested on: PC-3 prostate
SK-MEL-5 melanoma = tested on: SK-MEL-5 melanoma
UACC-62 melanoma = tested on: UACC-62 melanoma
LOX IMVI melanoma = tested on: LOX IMVI melanoma
SK-MEL-28 melanoma = tested on: SK-MEL-28 melanoma
SK-MEL-2 melanoma = tested on: SK-MEL-2 melanoma
EKVX NSCLC = tested on: EKVX NSCLC
SN12C renal = tested on: SN12C renal
UO-31 renal = tested on: UO-31 renal
TK-10 renal = tested on: TK-10 renal
ACHN renal = tested on: ACHN renal
CAKI-1 renal = tested on: CAKI-1 renal
A498 renal = tested on: A498 renal
CCRF-CEM leukemia = tested on: CCRF-CEM leukemia
MOLT-4 leukemia = tested on: MOLT-4 leukemia

SMILES	growth (HCT-15 colon)	growth (HT29 colon)	growth (SNB-75 CNS)	growth (SNB-19 CNS)	growth (U251 CNS)	growth (PC-3 prostate)	growth (SK-MEL-5 melanoma)	growth (UACC-62 melanoma)	growth (LOX IMVI melanoma)	growth (SK-MEL-28 melanoma)	growth (SK-MEL-2 melanoma)	growth (EKVX NSCLC)	growth (SN12C renal)	growth (UO-31 renal)	growth (TK-10 renal)	growth (ACHN renal)	growth (CAKI-1 renal)	growth (A498 renal)	growth (CCRF-CEM leukemia)	growth (MOLT-4 leukemia)
Cc1cc(-c2ccc(N=Nc3c(S(=O)(=O)O)cc4cc(S(=O)(=O)O)cc(O)c4c3O)c(C)c2)ccc1N=Nc1c(S(=O)(=O)O)cc2cc(S(=O)(=O)O)cc(O)c2c1O	109%	103%	82.4%	106%	101%	93.6%	101%	114%	107%	110%	90.6%	79.6%	116%	73.9%	115%	101%	78.1%	122%	102%	127%
Cc1ccccc1NC(=O)c1sc2nc3c(cc2c1N)C(=O)CCC3	32.8%	21.1%	13.1%	46.1%	49%	30.3%	18.6%	36.9%	47.4%	52.8%	58.6%	87.5%	64.5%	77.5%	81.2%	49.3%	55.4%	31.3%	30.3%	67.5%
O=C(NCCN1CCCC1)n1cc(-c2ccncc2)c(-c2cc(O)cc(Cl)c2)n1	88.6%	90.1%	110%	98.5%	82.9%	103%	62.9%	34.6%	79.7%	36.7%	90.8%	119%	82.5%	100%	78.6%	82.2%	109%	103%	85.7%	82.7%
c1cn2cc(-c3ccc4ncn(C5CCCCC5)c4c3)nc(-c3ccc4c(c3)ncn4C3CCCCC3)c2n1	-11.5% (active)	-26.2% (active)	-89.6% (active)	6.63% (active)	-83.3% (active)	-64.1% (active)	-89.4% (active)	-47.7% (active)	-87.4% (active)	-19.8% (active)	-65.6% (active)	-13.1% (active)	-54.6% (active)	-85.4% (active)	-59.3% (active)	-58.8% (active)	17.2%	-88.1% (active)	4.28% (active)	-30.5% (active)
CN1C(=O)NC(Cc2c[nH]c3c(Cl)cccc23)C1=O (stereo unspecified)	99.5%	110%	103%	106%	92.8%	82.9%	98.5%	96.1%	99.7%	115%	106%	118%	101%	78.5%	147%	99.3%	125%	106%	113%	111%
COc1ccc2c(c1)N(Cc1ccc(Cl)cc1)CCC2N1CCCC1=O (stereo unspecified)	33.5%	45.5%	27.1%	54.7%	39.1%	24%	24.7%	42.1%	30.3%	63.5%	64.4%	36.9%	39.2%	8.64% (active)	55.3%	53.3%	40.8%	-7.14% (active)	–	34.5%
CN(C)CCCN1c2ccccc2CCc2ccccc21	96.6%	83.5%	50.8%	94.1%	91.6%	82.8%	75.3%	94%	106%	102%	105%	107%	80.1%	83.2%	93.3%	91.4%	84.6%	124%	97.6%	83.7%
Oc1ccc(-c2nc3ccccc3s2)cc1CN(Cc1ccccn1)Cc1ccccn1	15.2%	25.7%	38.7%	20.5%	8.51% (active)	30.3%	-67.4% (active)	8.93% (active)	2.31% (active)	33.1%	3.08% (active)	5.39% (active)	20.3%	-31.8% (active)	2.77% (active)	4.42% (active)	-15.8% (active)	31.9%	6.5% (active)	2.86% (active)
Cc1cccc(/C=N/n2c(-c3ccc(Cl)cc3)nc3c(Br)cc(Br)cc3c2=O)c1	70.5%	67.9%	45.9%	62%	43%	21.4%	38.5%	35.5%	52.6%	60.7%	72.5%	52.3%	47.9%	41.8%	26.8%	–	31.2%	99.6%	75.6%	55.4%
Cc1ccc(C)c(NC(=O)c2sc3c(=O)[nH]cnc3c2C)c1	49.8%	34.9%	81.1%	91.7%	86.1%	83.4%	74.4%	61.1%	85%	89.3%	41.4%	85%	101%	74.9%	77.8%	–	64.5%	70.3%	83.1%	69.9%
COc1cc(NC(=O)CSc2nc3ccc(Cl)cc3c(=O)n2Cc2ccccc2)cc(OC)c1OC	88.3%	56.5%	53.4%	88.3%	55.5%	71.1%	45.5%	43.2%	74.5%	78.2%	77.6%	83.2%	88.5%	62.4%	72.9%	–	76.9%	11.7%	93.8%	–
CS(=O)(=O)c1ccc(C(=O)Nc2ccc(Cl)c(-c3ccccn3)c2)c(Cl)c1	22.7%	-7.2% (active)	14%	51.1%	15.5%	7.55% (active)	10.9%	19.7%	16%	23.2%	-6.37% (active)	23.5%	28.2%	24.6%	11.9%	27.9%	-17.6% (active)	6.2% (active)	–	11.5%
c1coc(CNc2c3ccccc3nc3ccccc23)c1	44.2%	35.1%	81.5%	62.8%	65.1%	67%	84.3%	66.1%	37.1%	97.7%	101%	62.1%	53.5%	39.5%	88.4%	–	41%	20.1%	57.2%	27.2%
CC(C)(C)OC(=O)N1CCCN(CCNc2nccc(-c3c(-c4cccc(O)c4)nc4sccn34)n2)S1(=O)=O	99.9%	56.7%	84%	126%	117%	85%	86.9%	12.1%	32.3%	45.4%	103%	112%	82.7%	74.5%	121%	–	49.4%	127%	75.8%	90.8%
C=C1C(=O)O[C@H]2[C@H]1CC/C(COC(=O)NCc1[nH]nc3ccccc13)=C\CC[C@@]1(C)O[C@@H]21	5.35% (active)	-32.6% (active)	64.9%	67.8%	27.5%	28.8%	25.7%	16.5%	-17.2% (active)	30.3%	30.9%	50.1%	35.4%	71.5%	-4.85% (active)	–	16.6%	94.3%	-6.22% (active)	-12.7% (active)
